{"source": "PubChem BioAssay AID1347147", "about": "(National Center for Advancing Translational Sciences (NCATS), 2019)", "note": "Results filed as inconclusive are left out. Where a call stands in place of a potency, no number is given. Active and inactive are the calls of the source. The call rests on the fitted dose curve; in most records, active means well fitted inhibition curve with a large enough effect; inconclusive means small, poorly fitted or top-dose-only effect; inactive means no such curve, though single readings can be large or run the other way. Potency means the concentration at half of the fitted maximal effect."}
{"target": "N-terminal Xaa-Pro-Lys N-methyltransferase 1 (Homo sapiens) (UniProt Q9BV86)", "sequence (Q9BV86 whole entry, looked up)": "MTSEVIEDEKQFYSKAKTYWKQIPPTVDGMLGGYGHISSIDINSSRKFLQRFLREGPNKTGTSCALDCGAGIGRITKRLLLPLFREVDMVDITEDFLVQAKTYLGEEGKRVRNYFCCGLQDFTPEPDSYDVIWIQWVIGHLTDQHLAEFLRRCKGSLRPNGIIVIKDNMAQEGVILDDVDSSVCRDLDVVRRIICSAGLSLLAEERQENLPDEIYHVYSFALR", "assay": "qHTS Assay for Inhibitors of N-terminal methyltransferase 1 (NTMT1): MTaseGlo Confirmatory Screen, Round 2", "conditions": "NTMT1 enzyme, MTase-Glo SAH luminescence; series mostly up to 57.4 µM", "how_it_was_run": "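Luminescent MTase-Glo readout of SAH formed in 30 min at RT by 125 nM NTMT1, 100 µM SAM and 1 µM SPKRIA substrate, after ~15 min compound preincubation. Percent inhibition versus no-enzyme and DMSO controls was Hill-fitted.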"}
{"smiles": "O=C1NC(=O)C(c2ccccc2[N+](=O)[O-])=C1Nc1ccc(O)c(Cl)c1", "Potency": "inactive"}
{"smiles": "CSc1nc(N)c2ncn([C@@H]3O[C@H](COP(=O)(O)OP(=O)(O)OP(=O)(O)O)[C@@H](O)[C@H]3O)c2n1", "Potency": "inactive"}
{"smiles": "Cc1[nH]c(=O)c(C#N)cc1-c1ccc2nccn2c1", "Potency": "inactive"}
{"smiles": "Cn1ncc(S(=O)(=O)Cc2ccccc2)c(Br)c1=O", "Potency": "inactive"}
{"smiles": "CC(CN1c2ccccc2Sc2ccccc21)N(C)C", "note": "(configuration not stated)", "Potency": "inactive"}
{"smiles": "OCCN1CCN(CC/C=C2/c3ccccc3Sc3ccc(C(F)(F)F)cc32)CC1", "Potency": "inactive"}
{"smiles": "CCNC(=O)[C@H]1O[C@H](n2cnc3c(N)nc(NCCc4ccc(CCC(=O)O)cc4)nc32)[C@@H](O)[C@@H]1O", "Potency": "inactive"}
{"smiles": "CC(C)NC[C@H](O)c1ccc(O)c(O)c1", "Potency": "inactive"}
{"smiles": "CC(C)(C)c1ccc(S(=O)(=O)/C=C\\C#N)cc1", "Potency": "inactive"}
{"smiles": "CCOC(=O)c1cnc2c(cnn2CC)c1NN=C(C)C", "Potency": "inactive"}
{"smiles": "CNCCc1cnc(CCC(c2ccccc2)c2ccccc2)[nH]1", "Potency": "inactive"}
{"smiles": "CN(C)c1ccc(/C=C2\\C(=O)Nc3ccccc32)cc1", "Potency": "inactive"}
{"smiles": "Oc1ccc2ccccc2c1SSc1c(O)ccc2ccccc12", "Potency": "inactive"}
{"smiles": "Cc1ccc(S(=O)(=O)/C=C/C#N)cc1", "Potency": "inactive"}
{"smiles": "CCn1nc(C(=O)O)c(=O)c2cc3c(cc21)OCO3", "Potency": "inactive"}
{"smiles": "OCC1OC(n2cnc3c(NCc4ccco4)ncnc32)C(O)C1O", "note": "(configuration not stated)", "Potency": "inactive"}
{"smiles": "O=S(=O)(c1cccc2c(Cl)cccc12)N1CCCNCC1", "Potency": "inactive"}
{"smiles": "Nc1nc(Cl)nc2c1ncn2[C@@H]1O[C@H](CO)[C@@H](O)[C@@H]1F", "Potency": "inactive"}
{"smiles": "NC(Cc1c[nH]c2ccc(O)cc12)C(=O)O", "note": "(configuration not stated)", "Potency": "inactive"}
{"smiles": "Nc1nc(Nc2ccccc2)nc2c1ncn2[C@@H]1O[C@H](CO)[C@@H](O)[C@H]1O", "Potency": "inactive"}
{"smiles": "C/C(=C\\CNc1ncnc2c1ncn2[C@@H]1O[C@H](CO)[C@@H](O)[C@H]1O)CO", "Potency": "inactive"}
{"smiles": "OC[C@H]1O[C@H](n2cnc3c(N[C@H]4CCC[C@@H]4O)ncnc32)[C@H](O)[C@@H]1O", "Potency": "inactive"}
{"smiles": "CC(C)COCC(CN(Cc1ccccc1)c1ccccc1)N1CCCC1", "note": "(configuration not stated)", "Potency": "inactive"}
{"smiles": "COc1cc2c(NC3CCN(C(C)C)CC3)nc(N3CCC(F)(F)CC3)nc2cc1OCCCN1CCCCC1", "Potency": "inactive"}
{"smiles": "COc1cc2nc(N3CCCN(C)CC3)nc(NC3CCNCC3)c2cc1OC", "Potency": "inactive"}
{"smiles": "Nc1nc2ccc(Cl)cc2c2nc(-c3ccco3)nn12", "Potency": "inactive"}
{"smiles": "Oc1ccccc1O", "Potency": "inactive"}
{"smiles": "Oc1cc(O)c2c(c1)O[C@H](c1ccc(O)c(O)c1)[C@@H](O)C2", "Potency": "inactive"}
{"smiles": "N.N.N.N.N.N.N.N.N.N.N.N.N.N.O.O.[Ru+4].[Ru+5].[Ru+5]", "Potency": "31.6 µM (active)"}
{"smiles": "COc1ccc(C(=O)/C(Cc2cc(OC)c(OC)c(OC)c2)=C(\\C(=O)O)c2ccc3c(c2)OCO3)cc1", "Potency": "inactive"}
{"smiles": "CC(C)NC[C@@H](O)c1ccc(O)c(O)c1", "Potency": "inactive"}
{"smiles": "COc1ccccc1N1CCN(CCN2C(=O)CC3(CCCC3)CC2=O)CC1", "Potency": "inactive"}
{"smiles": "COc1cc(CNC(=O)CCCCCCC(C)C)ccc1O", "Potency": "inactive"}
{"smiles": "CN1CCN(CCCN2c3ccccc3Sc3ccc(Cl)cc32)CC1", "Potency": "inactive"}
{"smiles": "OC[C@H]1O[C@@H](n2cnc3c(NCc4ccco4)ncnc32)[C@H](O)[C@@H]1O", "Potency": "inactive"}
{"smiles": "CCC(=O)c1ccc2c(c1)N(CCCN(C)C)c1ccccc1S2", "Potency": "inactive"}
{"smiles": "Oc1ccc(Cn2cc[nH]c2=S)cc1", "Potency": "inactive"}
